# Measured values published in the supplement of paper PMC6897291.
# Counter-ions that a name gives are not always drawn.
# What was measured:
# U-2932 [1] = assay: growth inhibition by drug alone (1 - RLU/untreated control) (fraction); higher = stronger inhibition; conditions: 177Lu-lilotomab satetraxetan 0 ug/ml
# How it was run: (§1)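 A radiolabelled anti-CD37 antibody conjugate (~600 MBq/mg) was applied for 18 h at 0.5 µg/ml to RIVA and 1 µg/ml to U-2932 cells, with untreated cells run alongside. All cells were washed and seeded at 3,000 cells/well onto library-printed plates at 10/100 nM (RIVA) or 10/1,000 nM (U-2932). Growth inhibition was based on RealTime-Glo luminescence compared with untreated no-drug wells. Daily reads began on day 3 after 1 h at 37°C, with each value being 1 − RLU/mean of the 48 such wells on that plate.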
# RIVA [2] = assay: as above; conditions: 177Lu-lilotomab satetraxetan 0 ug/ml
# How it was run: as §1
# U-2932 [3] = assay: growth inhibition by drug plus 177Lu-lilotomab satetraxetan (1 - RLU/untreated control) (fraction); higher = stronger inhibition; conditions: 177Lu-lilotomab satetraxetan 1 ug/ml
# How it was run: as §1
# RIVA [4] = assay: as above; conditions: 177Lu-lilotomab satetraxetan 0.5 ug/ml
# How it was run: as §1
SMILES,"growth inhibition by drug alone (U-2932 [1]; 10 nM, time (day): 3)","growth inhibition by drug alone (U-2932 [1]; 10 nM, time (day): 4)","growth inhibition by drug alone (U-2932 [1]; 10 nM, time (day): 5)","growth inhibition by drug alone (U-2932 [1]; 10 nM, time (day): 6)","growth inhibition by drug alone (U-2932 [1]; 1000 nM, time (day): 3)","growth inhibition by drug alone (U-2932 [1]; 1000 nM, time (day): 4)","growth inhibition by drug alone (U-2932 [1]; 1000 nM, time (day): 5)","growth inhibition by drug alone (U-2932 [1]; 1000 nM, time (day): 6)","growth inhibition by drug alone (RIVA [2]; 10 nM, time (day): 3)","growth inhibition by drug alone (RIVA [2]; 10 nM, time (day): 4)","growth inhibition by drug alone (RIVA [2]; 10 nM, time (day): 5)","growth inhibition by drug alone (RIVA [2]; 10 nM, time (day): 6)","growth inhibition by drug alone (RIVA [2]; 100 nM, time (day): 3)","growth inhibition by drug alone (RIVA [2]; 100 nM, time (day): 4)","growth inhibition by drug alone (RIVA [2]; 100 nM, time (day): 5)","growth inhibition by drug alone (RIVA [2]; 100 nM, time (day): 6)","growth inhibition by drug plus 177Lu-lilotomab satetraxetan (U-2932 [3]; 10 nM, time (day): 3)","growth inhibition by drug plus 177Lu-lilotomab satetraxetan (U-2932 [3]; 10 nM, time (day): 4)","growth inhibition by drug plus 177Lu-lilotomab satetraxetan (U-2932 [3]; 10 nM, time (day): 5)","growth inhibition by drug plus 177Lu-lilotomab satetraxetan (U-2932 [3]; 10 nM, time (day): 6)","growth inhibition by drug plus 177Lu-lilotomab satetraxetan (U-2932 [3]; 1000 nM, time (day): 3)","growth inhibition by drug plus 177Lu-lilotomab satetraxetan (U-2932 [3]; 1000 nM, time (day): 4)","growth inhibition by drug plus 177Lu-lilotomab satetraxetan (U-2932 [3]; 1000 nM, time (day): 5)","growth inhibition by drug plus 177Lu-lilotomab satetraxetan (U-2932 [3]; 1000 nM, time (day): 6)","growth inhibition by drug plus 177Lu-lilotomab satetraxetan (RIVA [4]; 10 nM, time (day): 3)","growth inhibition by drug plus 177Lu-lilotomab satetraxetan (RIVA [4]; 10 nM, time (day): 4)","growth inhibition by drug plus 177Lu-lilotomab satetraxetan (RIVA [4]; 10 nM, time (day): 5)","growth inhibition by drug plus 177Lu-lilotomab satetraxetan (RIVA [4]; 10 nM, time (day): 6)","growth inhibition by drug plus 177Lu-lilotomab satetraxetan (RIVA [4]; 100 nM, time (day): 3)","growth inhibition by drug plus 177Lu-lilotomab satetraxetan (RIVA [4]; 100 nM, time (day): 4)","growth inhibition by drug plus 177Lu-lilotomab satetraxetan (RIVA [4]; 100 nM, time (day): 5)","growth inhibition by drug plus 177Lu-lilotomab satetraxetan (RIVA [4]; 100 nM, time (day): 6)"
O=C(c1cc(Cc2n[nH]c(=O)c3ccccc23)ccc1F)N1CCN(C(=O)C2CC2)CC1 [Olaparib (AZD2281)],0.0127,-0.023,-0.0205,0.0558,-0.0113,0.025,0.0248,0.0776,-0.144,-0.15,-0.137,-0.143,-0.228,-0.239,-0.25,-0.231,-0.0255,0.035,0.0896,0.188,0.0503,0.108,0.156,0.315,0.539,0.593,0.618,0.613,0.39,0.482,0.505,0.533
CN(Cc1cnc2nc(N)nc(N)c2n1)c1ccc(C(=O)N[C@@H](CCC(=O)O)C(=O)O)cc1 [Abitrexate (Methotrexate)],-0.0461,-0.0435,-0.0522,-0.0907,0.866,0.93,0.956,0.968,-0.206,-0.255,-0.282,-0.39,-0.038,-0.184,-0.173,-0.287,-0.123,-0.083,-0.0233,0.0372,0.851,0.924,0.957,0.972,0.364,0.489,0.508,0.521,0.452,0.49,0.483,0.457
Cc1cc(O)c2c(c1)C(=O)c1cccc(O)c1C2=O [Chrysophanic acid (Chrysophanol)],-0.0586,-0.0671,-0.0488,0.0657,-0.0803,-0.0522,-0.0654,0.0406,-0.266,-0.269,-0.305,-0.322,-0.0635,-0.135,-0.0963,-0.115,-0.0546,-0.0035,0.0467,0.1,-0.0941,-0.0464,-0.00693,0.13,–,–,–,–,–,–,–,–
COc1cccc2c1C(=O)c1c(O)c3c(c(O)c1C2=O)C[C@@](O)(C(=O)CO)C[C@@H]3O[C@H]1C[C@H](N)[C@@H](O)[C@H](C)O1 [Epirubicin Hydrochloride],0.0435,0.0793,0.0717,0.093,0.943,0.964,0.975,0.98,-0.0808,0.0051,0.0307,0.0473,0.436,0.719,0.848,0.91,0.24,0.323,0.39,0.484,0.965,0.977,0.982,0.986,0.734,0.792,0.829,0.863,0.887,0.93,0.949,0.967
Cc1c(CCOc2ccc(C(=O)O)cc2)c2cc(Cl)ccc2n1C(c1ccccc1)c1ccccc1,0.00805,-0.00114,-0.0847,-0.0955,-0.0489,-0.0693,-0.125,-0.133,-0.14,-0.201,-0.294,-0.473,-0.448,-0.454,-0.564,-0.758,-0.0474,-0.0119,0.00779,0.0213,0.0043,0.0519,0.061,0.147,–,–,–,–,–,–,–,–
C[C@H](NC(=O)Cc1cc(F)cc(F)c1)C(=O)N[C@@H]1C(=O)N(C)c2ccccc2-c2ccccc21,-0.0485,-0.0319,-0.0413,0.0451,-0.0641,-0.0187,-0.0724,-0.157,-0.258,-0.261,-0.314,-0.599,-0.307,-0.355,-0.331,-0.429,-0.062,-0.041,-0.0625,-0.0177,-0.026,0.0466,0.00781,-0.0375,0.291,0.422,0.458,0.48,0.298,0.4,0.412,0.389
"CC[C@H](CO)Nc1nc(NCc2ccccc2)c2ncn(C(C)C)c2n1 [Roscovitine (Seliciclib, CYC202)]",0.0612,0.034,-0.0433,-0.134,-0.0928,-0.0155,-0.074,-0.195,0.0751,0.0434,0.0188,-0.143,-0.0194,-0.0523,-0.0745,-0.157,0.0443,0.0516,0.0573,0.114,-0.105,0.0161,-0.0091,-0.013,0.429,0.539,0.544,0.554,0.49,0.54,0.55,0.531
CNC(=O)c1cc(Oc2ccc(NC(=O)Nc3cc(C(C)(C)C)nn3-c3ccc4ncccc4c3)c(F)c2)ccn1 [DCC-2036 (Rebastinib)],0.0874,0.0635,0.096,-0.234,0.0869,0.114,0.104,0.0187,-0.0575,0.00723,-0.0883,-0.395,-0.428,-0.203,-0.231,-0.405,0.0343,0.0699,0.117,0.132,0.0878,0.127,0.208,0.293,0.44,0.57,0.586,0.613,0.486,0.607,–,–
